Assay outcomes deposited in PubChem BioAssay by several laboratories.
MRP-1 activ: activators of MRP-1; hit rate 0.61% among 140,000; H69AR cells + doxorubicin, viability rescue, CellTiter-Glo; AID 799; viability increase, % at 10 µM;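 active means viability gain under doxorubicin at or above a set limit, the compound median plus 3 SD, cut at about 4.7% in these data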;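 further: MRP-1 overexpressing cells given doxorubicin 25 µM after compound pretreatment; 18-22 h compound pretreatment then 72 h with doxorubicin before readout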
CYP2C9 activ: increases human cytochrome P450 2C9 activity; hit rate 1.4% among 96,000; activation factor at 5 µM; recombinant CYP2C9, luciferin-H conversion, luminescence; stronger effect = higher value; factor 1 = untreated enzyme, 0 = blocked;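 active means activation factor of 2 or more for CYP2C9 at a 5 µM dose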
MRP reversal: reverses drug resistance mediated by MRP | H69AR cells + 2 uM doxorubicin, CellTiter-Glo, 72 h | differential viability (reversal), % at 10 µM | hit rate 0.04% among 85,000;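 active means viability drop by adding the cancer drug above about 55%, with treated viability meeting a 40% cutoff, limit read from the data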;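 further: larger differential means the compound sensitizes cells more to doxorubicin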
CYP2C19 inhib: blocks human cytochrome P450 2C19. P33261. CYP2C19 Supersomes, luciferin-H EGE luminescence, 30 min. inhibition, % at 5 µM. hit rate 21% among 96,000;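 active means CYP2C19 inhibition above a set limit at 5 µM in the primary screen, cut at about 50% in these data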
Target sequence (P33261 whole entry, looked up): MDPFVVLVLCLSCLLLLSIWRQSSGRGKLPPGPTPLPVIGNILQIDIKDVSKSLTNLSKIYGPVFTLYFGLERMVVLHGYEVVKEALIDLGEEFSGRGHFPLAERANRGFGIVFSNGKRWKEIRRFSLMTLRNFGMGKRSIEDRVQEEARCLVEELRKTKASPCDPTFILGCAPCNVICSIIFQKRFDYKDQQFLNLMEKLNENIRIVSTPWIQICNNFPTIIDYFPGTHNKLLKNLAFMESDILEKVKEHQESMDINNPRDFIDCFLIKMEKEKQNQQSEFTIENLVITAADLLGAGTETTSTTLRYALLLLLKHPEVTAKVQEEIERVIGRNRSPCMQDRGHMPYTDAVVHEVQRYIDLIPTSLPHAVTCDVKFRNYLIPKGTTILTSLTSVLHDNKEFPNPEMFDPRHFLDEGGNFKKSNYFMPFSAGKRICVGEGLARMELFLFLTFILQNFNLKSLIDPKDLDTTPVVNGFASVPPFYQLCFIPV
CYP2C19 act: cytochrome P450 2C19 (human) activation | P33261 | activation factor at 5 µM | recombinant CYP2C19, luciferin-H EGE luminescence; stronger effect = higher value; 0 = fully inhibited enzyme, 1 = untreated enzyme | 96,000 tested, under 10 active;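 active means activation factor of at least 2 at 5 µM in the primary screen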
CYP2C9 inh: blocks human cytochrome P450 2C9 | inhibition, % at 5 µM | P11712 | AID 777 | hit rate 20% among 96,000 | CYP2C9 Supersomes, luciferin-H conversion, luminescence;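 active means blocking of liver enzyme CYP2C9 beyond about 50% at 5 µM, limit read from the data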
Hits are given with their value; i = inactive; nt = no result given. An excerpt weighted towards active compounds, which were near 21% of everything screened.

SMILES	MRP-1 activ	CYP2C9 activ	MRP reversal	CYP2C19 inhib	CYP2C19 act	CYP2C9 inh
Cc1cccc(NC(=O)C(c2cccc([N+](=O)[O-])c2)N2CCCCC2)c1 (stereo not given)	i	i	nt	52	i	i
CN(C)CCNC(=O)c1ccc(-c2nn(C)c(=O)c3ccccc23)cc1	i	i	i	i	i	i
O=C(CSc1nnc(-c2ccncc2)o1)NCc1ccccc1	i	nt	nt	nt	nt	nt
CCOC(=O)c1oc2ccccc2c1CSc1nnc(-c2ccco2)o1	i	i	i	i	i	68.6
CCOc1ccc(CCNC(=O)COC(=O)c2nc3nc(C)cc(C)n3n2)cc1OCC	i	nt	nt	nt	nt	nt
CC1(C)CC(=O)C(C=Nc2ccc(O)cc2)=C(O)C1	i	i	i	i	i	i
Cc1ccc(C)n1CCN1CCN(C(=O)c2ccco2)CC1	i	i	i	i	i	i
CC(=O)c1ccccc1OCCOCCOc1ccccc1C(C)=O	i	nt	nt	nt	nt	nt
CCOc1ccc(S(=O)(=O)n2c(C)nc3ccccc32)cc1	i	i	i	i	i	i
CC(C)(C)c1cc(C(=O)N/N=C/c2ccc(F)cc2)n(-c2ccccc2)n1	i	i	nt	i	i	65
Cc1cccc(CN2C(=O)CCSc3ccc(Cl)cc32)c1	i	i	nt	67	i	i
Cc1ccc2[nH]c(=O)c(CN(CCc3ccccc3)Cc3nnnn3CC3CCCO3)cc2c1 (stereo not given)	i	nt	i	nt	nt	nt
CCn1c(SCC(=O)Nc2nnc(C)s2)nc2c(c1=O)SC(C)C2 (stereo not given)	i	i	i	i	i	62
O=C(Nc1cc(C(F)(F)F)ccc1-n1cncn1)c1ccc(Cl)cc1	i	i	i	74	i	i
O=C(COc1ccc(Cl)cc1Br)N1CCN(c2ccccc2)CC1	i	i	i	i	i	i
C=CCn1c(CNc2ccc(C)cc2)nnc1SCC(=O)N/N=C/c1ccc(O)cc1	i	i	nt	i	i	i
Cc1cccc(CN(CC(=O)N/N=C/c2ccco2)S(=O)(=O)c2ccc(Cl)cc2)c1	i	i	nt	99.8	i	92.7
COC(=O)CNC(=O)CSc1nnc(-c2ccc(OC)cc2)n1CC(C)C	i	i	i	i	i	i
Cc1ccc(NC(=O)Cn2c(/C=C/c3ccccc3)nc3ccccc32)cc1C	i	i	nt	85	i	100
CCNc1nc(NCC)nc(C(=O)OCCO)n1	i	i	i	i	i	i
OC(COCc1ccc(Cl)cc1)CN1CCN(c2ccccn2)CC1 (stereo not given)	i	nt	nt	nt	nt	nt
CC1CCN(C(C(=O)Nc2ccc3c(c2)OCO3)c2ccccc2)CC1 (stereo not given)	i	i	i	73	i	84
CCN(Cc1ccccc1)S(=O)(=O)c1cc(C(=O)NC2CCCCCC2)ccc1OC	i	nt	nt	nt	nt	nt
CCOc1nc(Nc2ccc(OC)cc2)nc(OCC)n1	i	i	i	i	i	i
CCOc1ccc(-c2c(C(=O)N/N=C/c3ccc(OC)cc3)nnn2-c2nonc2N)cc1	i	nt	nt	nt	nt	nt
SMILES	MRP-1 activ	CYP2C9 activ	MRP reversal	CYP2C19 inhib	CYP2C19 act	CYP2C9 inh
CCC(=O)Nc1ccc(NC(=O)CSc2nnnn2C(C)C)cc1	i	i	i	i	i	68
COc1cccc(Nc2nc(CN3CCOCC3)nc3sc4c(c23)CCCC4)c1	i	nt	nt	nt	nt	nt
O=C(CCC1N=C2c3ccccc3N=C(SCc3ccc(Cl)cc3)N2C1=O)NCc1ccco1 (stereo not given)	i	i	i	i	i	76.6
COc1cccc(Cn2c(-c3nonc3N)nc3ccccc32)c1	i	i	i	i	i	i
Cc1noc(/C=C/c2ccco2)c1S(=O)(=O)N1CCC(C(=O)N2c3ccccc3CC2C)CC1 (stereo not given)	i	i	i	i	i	70
CCNC(=O)C(=O)NCCc1ccc(Cl)cc1	i	i	i	58.6	i	i
Cc1cc2c(n1-c1ccc(Br)cc1)CC(C)(C)CC2=O	i	i	i	67.4	i	i
O=C(N=Nc1c(O)[nH]c2ccc(Cl)cc12)c1cc(-c2cccs2)nc2ccccc12	i	nt	nt	nt	nt	nt
Cc1ccc(S(=O)(=O)/C=C/c2ccccc2)cc1	i	nt	nt	nt	nt	nt
CCC(C)n1c(SCC(=O)/C(C#N)=C(\C)N)nc2ccccc2c1=O (stereo not given)	i	nt	nt	nt	nt	nt
CCOc1ccccc1C(=O)N(CCC(=O)OC)c1ccccn1	i	i	i	53	i	i
C=CCSc1nnnn1-c1ccc(OC)cc1	i	i	i	98.3	i	65.7
COc1ccc(NC(=O)CN2CCN(CC(=O)Nc3ccccc3Cl)CC2)cc1Cl	i	i	i	91	i	57
Cc1ccc(S(=O)(=O)/N=C2\C(=O)c3ccccc3C([O-])=C2n2cc[n+](CCC(C)C)c2)cc1	i	i	i	i	i	53
C=CCNC(=O)c1onc(CSc2cccc3ccccc23)c1C(=O)O	i	i	nt	58.6	i	94.4
Cc1ccc(NC(=O)/C=C/c2ccc3c(c2)OCO3)cc1S(=O)(=O)N1CCOCC1	i	nt	nt	nt	nt	nt
Cc1ccc2c(c1)N(Cc1ccncc1)C(=O)C(C)O2 (stereo not given)	i	i	nt	81	i	89
N#Cc1c(N)c(C(=O)c2ccccc2)n2c1CCCC2	i	i	i	65.8	i	i
CC1(c2ccc3noc(-c4ccc(F)cc4)c3c2)OCCO1	i	i	i	69	i	i
CCOC(=O)C(NC(=O)c1ccccc1)(N1CCCC1=O)C(F)(F)F (stereo not given)	i	i	i	53	i	i
COc1ccc(S(=O)(=O)Nc2ccc(N3CCOCC3)cc2)cc1Br	i	i	nt	100	i	96
O=C(NCCc1c[nH]c2ccccc12)c1ccc([N+](=O)[O-])cc1	i	nt	nt	nt	nt	nt
Cc1cc(C(=O)N2CCC(Cc3ccccc3)CC2)ccc1[N+](=O)[O-]	i	i	nt	77.8	i	i
S=c1[nH]nc(-c2ccc(Cl)cc2)n1Cc1ccccc1	i	nt	i	nt	nt	nt
CCc1cccc(C)c1NC(=S)N(Cc1cccnc1)Cc1ccco1	i	nt	nt	nt	nt	nt
SMILES	MRP-1 activ	CYP2C9 activ	MRP reversal	CYP2C19 inhib	CYP2C19 act	CYP2C9 inh
CN(C)CCCOC(=O)COc1ccc(C(C)(C)C)cc1	i	nt	nt	nt	nt	nt
Cc1c(C(=O)N2CCOCC2)[nH]c2c1C(=O)CC(c1ccc(Cl)cc1)C2 (stereo not given)	i	i	i	i	i	66
Nc1ccccc1Oc1ncc(C(F)(F)F)cc1Cl	i	i	nt	72	i	i
O=c1[nH]c2cc3c(cc2cc1CN(CCc1ccccc1)Cc1nnnn1CC1CCCO1)OCO3 (stereo not given)	i	i	i	i	i	i
Cc1nn(Cc2ccccc2)c2sc(C(=O)NCc3cccnc3)cc12	i	i	nt	62	i	82
Clc1ccc(CSc2nnc(NC3=NCCCCC3)s2)cc1	i	i	i	90.7	i	67.2
